# HIF-2a block – blocks HIF-2a reporter activity; 786-0 RCC cells HIF-2a reporter, luciferase luminescence, overnight; inhibition, % at 18.8 µM; 360,000 compounds, 0.72% hits;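 active means inhibition of the luminescence signal of 40% or more relative to plate controls, in a single-dose primary screen at 18.75 µM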
# LMP1 NFkB inh – reduces LMP1-driven NF-kappaB luciferase signal; inhibition, % at 12.5 µM; LMP1-induced NF-kappaB luciferase reporter cells, luminescence; 350,000 compounds, 0.69% hits; in the data active means inhibition above about 41%; inconclusive means no clear call, values can overlap the other calls;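 further: 0% = neutral control wells and 100% = reference inhibitor control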
# Shn3 inh set2 – inhibitors of Schnurri-3 3'UTR reporter in osteoblasts; 360,000 compounds, 0.52% hits; inhibition, % at 12.5 µM; AID 588674; Clone20 osteoblast Shn3 3'UTR firefly luciferase, 24 h;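 active means mean inhibition of at least 75% with every replicate also reaching 75%; inconclusive means mean inhibition at least 75% but some replicate below; inactive means mean inhibition below 75%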;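 further: 0% = median of neutral control wells and 100% = pilot-screen positive control compound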
# TROY signal inh – inhibitors of TROY-dependent NF-kB signaling; Q293 LMP1-TROYcd NF-kB luciferase reporter, 4 h; inhibition, % at 10 µM; 360,000 compounds, 0.98% hits; AID 1347056;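 active means compounds whose plate-normalised and pattern-corrected inhibition of the luciferase reporter signal at the single screening dose is 50% or more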
# MITF TRPM1 inh – inhibitors of MITF-driven TRPM1 promoter in melanoma cells. SK-MEL-5 TRPM1 promoter luciferase, 24 h. inhibition, % at 12.5 µM. 330,000 compounds, 0.83% hits;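 active means mean inhibition across replicates of 60% or more, whatever share of single replicates reaches that level; inconclusive means some that reach 60%, reason not given; inactive means mean inhibition across replicates below 60%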
# TWEAK-Fn14 inh – blocks TWEAK-Fn14 interaction in a reporter cell assay | inhibition, % at 10 µM | TWEAK-stimulated Fn14 reporter cells, luciferase luminescence, 8 h | 360,000 compounds, 2% hits; in the data active means inhibition above about 50%
# Active calls of the source: *; ? = inconclusive; · = not tested or not shown. Compounds with a hit are over-represented: about 3.4% of the library has one in this group of screens.
SMILES,HIF-2a block,LMP1 NFkB inh,Shn3 inh set2,TROY signal inh,MITF TRPM1 inh,TWEAK-Fn14 inh
CCN(c1ccccc1)S(=O)(=O)c1cccc(C(=O)Nc2cccc(C)n2)c1,-14.4,-6.7,1.1,0.7,·,-0.7
COc1cccc(C(C)(O)c2nc(-c3cccc(C#N)c3)cs2)c1 (centres undefined),8.4,·,-5.4,22.1,·,51.7*
CNc1nc(NCc2ccccc2)c2ccccc2n1,8.7,-36.6,34.9,15.3,13.7,-32.7
COc1ccc(C(CNC(=O)CN(C)S(=O)(=O)c2ccc(C)cc2)N2CCCC2)cc1 (centres undefined),-1.6,-3.0,-14.5,6.2,0.4,-2.1
O=C(Nc1ccccc1C(F)(F)F)N1CCC(N2CCCCC2)CC1,9.4,7.0,11.4,·,3.3,83.5*
O=C(Nc1nc2c(s1)CCCC2)c1ccc(S(=O)(=O)N2CCCc3ccccc32)cc1,-20.9,-49.8,66.3,16.7,13.0,69.3*
COc1ccc(-c2cc3c(=O)n(CC(=O)NCCCN4CCN(Cc5ccccc5)CC4)ncn3n2)cc1,-41.1,50.4*,70.7,-11.8,-16.7,22.6
c1ccc(COc2ccc(OCCCN3CCCC3)cc2)cc1,-48.0,1.1,-18.4,34.7,-3.3,50.8*
C(=C\c1ccccc1)/CN1CCN(C(CCc2ccccc2)c2nnnn2-c2ccc3c(c2)OCCO3)CC1 (centres undefined),-6.8,·,33.4,14.9,·,19.6
O=C(/C=C/c1ccccc1)NC(NC(=S)Nc1cccc(Cl)c1)C(Cl)(Cl)Cl (centres undefined),32.4,55.8*,64.9,33.9,19.8,63.0*
O=C(COC(=O)c1ccc2c(c1)OCO2)Nc1ccccc1Cl,0.0,1.0,-10.5,-22.5,-8.8,-6.5
CC(C)N=c1scc(-c2ccco2)n1/N=C/c1ccc(O)c(O)c1,-172.3,-48.2,93.5*,-9.1,-22.6,22.0
CC1(C(=O)NS(=O)(=O)Cc2ccccc2)CCN1C(=O)C1(c2ccc(Cl)cc2)CC1 (centres undefined),-1.8,·,15.5,12.6,·,21.9
O=C(/C=C/c1cc(Br)ccc1F)OCC(=O)N1CCOCC1,5.4,-1.9,-13.6,-11.1,7.0,5.4
Cc1ccccc1-c1nc(S(=O)(=O)c2ccccc2)c(NCCN2CCOCC2)o1,4.4,-28.0,-36.1,-15.9,·,0.4
O=[N+]([O-])c1ccccc1CN1CCN(Cc2ccc3ccccc3c2)CC1,-10.8,11.2,13.5,-8.2,11.4,64.7*
O=C1C=CC(=O)c2c(O)c(CO)c(CO)c(O)c21,-6.1,-0.9,-4.4,3.4,102.8*,49.0
Cc1ccc(OCCNC(=O)c2cccc(S(=O)(=O)NCc3ccccc3)c2)cc1,2.9,-13.5,31.4,67.0*,38.0,12.4
COc1ccc(OCC(=O)N2CCN(c3nnc(-c4ccccc4)c4ccccc34)CC2)cc1,18.9,9.3,44.3,27.5,5.3,7.1
CC(=O)Nc1cccc(-c2csc(C(C)(O)c3cccc(F)c3)n2)c1 (centres undefined),11.6,·,-20.4,-0.9,·,-5.9
CC(NC(=O)CCCc1nnc2n(C)c(=O)c3sccc3n12)c1ccccc1 (centres undefined),11.1,·,4.0,-20.5,7.4,-10.0
CCOC(=O)c1c(C)n(-c2ccc(C)cc2)c2ccc(OCC(O)CNCCCO)cc12 (centres undefined),17.3,0.5,-1.2,-22.4,70.1*,-14.6
CCC(CC)C(=O)N1CCCC(c2nc(-c3cccs3)no2)C1 (centres undefined),-87.8,-7.4,-7.2,-28.3,-21.5,-23.8
CCCCc1c(-c2ccccc2OC)ncn1CCc1ccc(Cl)cc1,11.4,·,·,21.6,·,-3.6
COc1ccc(CCn2c(C3CCCCC3)nc3c(c(=O)c4ccccc4n3C)c2=O)cc1,32.4,·,25.7,64.8*,·,0.2
SMILES,HIF-2a block,LMP1 NFkB inh,Shn3 inh set2,TROY signal inh,MITF TRPM1 inh,TWEAK-Fn14 inh
NC(=S)NN=Cc1nccc2c(C(F)(F)C(F)(F)C(F)(F)F)cccc12,-88.7,82.3*,82.8,-58.0,·,21.6
C=CC[C@H](CC(=O)N(CCO)Cc1ccccc1)C(=O)N[C@@H](COC(=O)[C@@H](CC=C)Cc1ccc(F)cc1)Cc1c[nH]c2ccccc12,-36.9,-1.6,-11.6,35.2,0.5,69.6*
OC1CCN(Cc2ccc3ccccc3c2)CC1,7.9,12.2,0.8,-10.5,0.4,96.6*
O=C(/C=C/c1cccs1)NC(=S)Nc1ccc(S(=O)(=O)Nc2ccccc2C(F)(F)F)cc1,7.1,4.0,13.7,52.2*,7.3,9.2
COc1cc(OC)cc(C(=O)O/N=C(\N)c2ccccn2)c1,-234.0,·,-170.3,-69.2,·,-11.9
CC(C)(C)C1=CC(=O)C(=O)C(C(C)(C)C)=C1,42.0*,5.1,-3.2,5.0,·,14.8
COc1cccc(/C=N/NC(=O)C(=O)Nc2ccccc2OC(F)(F)C(F)F)c1O,-6.1,21.5,83.0,-3.7,72.8*,34.9
CN(C(=O)c1cccc(NC(=O)Cc2ccc(NC(=O)C3CCCN(C(=O)CCc4ccccc4)C3)cc2)c1)C1CCCCC1 (centres undefined),1.8,19.6,53.8,62.5*,48.1,89.0*
CCOC(=O)C1CCN(CC(=O)Nc2c(C(=O)OC)[nH]c3cccc(Cl)c23)CC1,0.7,-1.7,5.9,7.0,9.7,-0.7
Cc1cc(C)c(S(=O)(=O)N2CCN(C(=O)c3ccccc3OCc3c(C)noc3C)CC2)c(C)c1,23.6,45.5*,19.9,-2.1,6.6,-4.2
Cc1cc(C(=O)N/N=C/c2cc(Br)ccc2OC(=O)c2ccccc2)n[nH]1,-36.2,21.8,72.5,20.8,36.9,23.0
O=C(NOCc1ccccc1)c1ccc(Cl)cc1,-15.7,31.8,-50.7,30.5,-13.9,65.9*
CC(C)(C)OC(=O)NCCCCCc1cn(CC(=O)NCCCCCCCCCCC(=O)N2CCN(C(=O)OC(C)(C)C)CC2)nn1,-80.0,12.5,80.9,-10.2,16.8,24.7
O=C(CSc1nnc(-c2ccc3c(c2)OCCO3)o1)N1CCCC1,-38.3,2.2,-29.8,27.7,-42.5,70.2*
CCn1c(C)cc(C=C2C(=O)c3ccccc3C2=O)c1C,-266.2,-14.4,-40.9,31.0,-5.1,53.6*
CCCC(=O)NC(c1ccc(N(C)C)cc1)c1ccc2cccnc2c1O (centres undefined),8.0,46.7*,91.1*,5.9,72.6*,2.9
Cc1cc(Cl)ccc1OCC(=O)N/N=C/c1ccncc1,-3.4,8.8,-6.6,8.5,4.0,1.1
CCn1c(NCc2cccc(OC)c2OC)nc2ccccc21,-119.8,-20.9,-6.7,-52.4,-26.0,59.6*
O=c1c(CO)cc(CO)cc(CO)c1O,0.5,-9.5,-9.6,2.5,0.7,-22.6
CCOC(=O)C1(C)CCCN(C(=O)c2ccccc2F)C1 (centres undefined),2.3,·,9.5,5.0,·,11.2

# Screening data: PubChem, several laboratories
